AC50, IC50 and outcome data for 25 molecules are collected here from PubChem BioAssay.

The nature of test [1]: viability loss in pontine glioma line – cell-based, SU-DIPG-XVII, MIPE5.0, CellTiter-Glo, qHTS, dose response (AID 1347060).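 As to AC50: cells exposed to compound for 48 hours before viability readout.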 The settings on record: CellTiter-Glo ATP luminescence. (In general: ATP-based viability assays read luminescence as a measure of living cells.)
Test [2] can be described thus: viability loss in pontine glioma line – cell-based, SU-DIPG-XIII, MIPE5.0, CellTiter-Glo, qHTS, dose response (AID 1347064; cut-off not given, nearly all actives have AC50 up to about 23 µM;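 as to AC50: cells exposed to compound for 48 hours before the viability read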). The settings on record: CellTiter-Glo ATP luminescence.
Test [3] can be described thus: viability loss in pontine glioma line – cell-based, SU-DIPG-XXV, MIPE5.0, CellTiter-Glo, qHTS, dose response (AID 1347065).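 Also: cells exposed to compound for 48 hours before ATP readout.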 The settings on record: CellTiter-Glo ATP luminescence.
Test [4] can be described thus: JHH-DIPG-1 glioma cell viability, MIPE5.0 library, CellTiter-Glo luminescence, qHTS (AID 1347067).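 Also: cells exposed to compound for 48 hours before readout.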 The settings on record: JHH-DIPG-1 glioma viability, CellTiter-Glo ATP luminescence.
Test [5] is described as follows: growth inhibition of DIPG cells – cell-based, MIPE5.0 library, qHTS (AID 1347068; cut-off not given, nearly all actives have IC50 up to about 30 µM;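 as to IC50: cells exposed to compound for 48 hours before viability readout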). The settings on record: SU-DIPG-XXV viability. For orientation: qHTS replaces the single test concentration by a dilution series.

SMILES strings stand for the structures. Results filed as inconclusive are left out. Activity calls are given as the source filed them. Unless noted, the limit is not given here; nearly all actives have AC50 up to about 26 µM.

Turning to `CN(C)C1CCN(C(=O)c2ccc(NC(=O)Nc3ccc(-c4nc(N5CCOCC5)nc(N5CCOCC5)n4)cc3)cc2)CC1`, the concentration at half-maximal activity (AC50) in test [1] was 332 nM (active); in test [2] it was 833 nM (active); in test [3], 295 nM (active); in test [4], 417 nM (active). Further, the IC50 in test [5] was 742 nM (active).
For the molecule `CC(C)c1c(-c2ccccc2)nc2c(C#N)c[nH]n2c1=O`, the call in test [1], in test [2], in test [3], in test [4] and in test [5] was inactive.
On to `C[C@H](CN(C)C)Oc1nc(Nc2cc3cccc(Cl)c3cn2)cnc1C#N`, for which the AC50 is 16600 nM (active) in test [1], 13200 nM (active) in test [2], 16600 nM (active) in test [3] and 8330 nM (active) in test [4]. In addition, the call in test [5] was inactive.
Regarding `O=C(Nc1cc(Oc2cc(F)c(NC(=O)C3(C(=O)Nc4ccc(F)cc4)CC3)cc2F)ccn1)C1CC1`, the AC50 is 14800 nM (active) in test [1], 13200 nM (active) in test [2], 9340 nM (active) in test [3] and 13200 nM (active) in test [4]. Moreover, the IC50 in test [5] was 18600 nM (active).
Regarding `COC(=O)Nc1cc(Nc2cc(NC3CC3)c3ncc(C#N)n3n2)c(Cl)c(N2CCN(C)CC2)c1`, the AC50 in test [1] is 5250 nM (active); in test [2] it was 3720 nM (active); in test [3] it was 2630 nM (active); in test [4], 2950 nM (active). For the same molecule, the IC50 in test [5] was 23500 nM (active).
Take `Cc1[nH]cnc1CN1CCN(C(=O)N[C@@H](CC(C)C)C(=O)O)[C@@H](Cc2ccccc2)C1=O`: the call in test [1], in test [2], in test [3], in test [4] and in test [5] was inactive.
`CCNC(=O)C#Cc1ccc2c(C(=Nc3ccc(CN(C)C)cc3)c3ccccc3)c(O)[nH]c2c1`: the AC50 in test [1] is 162 nM (active); in test [2] it was 574 nM (active); in test [3] it was 72.3 nM (active); in test [4] it was 288 nM (active). Moreover, the IC50 in test [5] is 811 nM (active).
Regarding `COc1ccc2cc(OCC3(C(=O)O)CN(C(=O)c4ccc(F)cc4)C3)ccc2c1`, the outcome in test [1], in test [2], in test [3], in test [4] and in test [5] was inactive.
On to `CCN1CCN(Cc2ccc(NC(=O)c3ccc(C)c(/C=C/c4cnc5[nH]ccc5c4OC)c3)cc2C(F)(F)F)CC1`, for which the AC50 is 1860 nM (active) in test [1], 2350 nM (active) in test [2], 2090 nM (active) in test [3] and 3720 nM (active) in test [4]. Besides, the IC50 in test [5] was 3720 nM (active).
Regarding `CC(C)(C)C(=O)N1N=CC[C@H]1c1ccccc1`, the molecule was called inactive in test [1], in test [2], in test [3], in test [4] and in test [5].
Turning to `CC(C)c1cc(CNc2nc(Nc3cc(C4CC4)[nH]n3)cc(N3CCN(C)CC3)n2)on1`, the AC50 in test [1] is 186 nM (active); in test [2], 166 nM (active); in test [3], 83.3 nM (active); in test [4], 468 nM (active). For the same molecule, the IC50 in test [5] is 525 nM (active).
Regarding `NC(=O)c1ccc2nc(-c3ccc(C4(N)CCC4)cc3)c(-c3ccccc3)n2n1`, the AC50 in test [1] was 13200 nM (active); in test [2], 6610 nM (active); in test [3] it was 7420 nM (active); in test [4], 7420 nM (active). Besides, the molecule was classed as inactive in test [5].
Regarding `O=C(CCCCCCC(=O)N/N=C/c1ccc(N(c2ccccc2)c2ccccc2)cc1)NO`, the AC50 was 20900 nM (active) in test [1], 20900 nM (active) in test [2], 14800 nM (active) in test [3] and 11800 nM (active) in test [4]. For the same molecule, the molecule was classed as inactive in test [5].
As for `O=C(O)CC(C(=O)O)n1c(O)c(C2=c3cc(Br)ccc3=NC2=O)sc1=S` (stereo not given), the molecule was classed as inactive in test [1], in test [2], in test [3], in test [4] and in test [5].
For the molecule `C=C1C[C@H]2C=Nc3cc(OCCCOc4cc5c(cc4OC)C(=O)N4CC(=C)C[C@H]4C=N5)c(OC)cc3C(=O)N2C1`, the AC50 in test [1] was 1.86 nM (active); in test [2] it was 20.9 nM (active); in test [3] it was 16.6 nM (active); in test [4], 3.72 nM (active). For the same molecule, the IC50 in test [5] is 74.2 nM (active).
On the same counts, the results for `CN(Cc1ccc(/C=C/C(=O)NO)cc1)CC12CC3CC(CC(C3)C1)C2` are 833 nM (active), 372 nM (active), 263 nM (active), 332 nM (active) and 2950 nM (active).
On to `COc1ccc(Cl)cc1-c1cc(=O)[nH]c(=S)n1CC(N)=O`, for which the call in test [1], in test [2], in test [3], in test [4] and in test [5] was inactive.
As for `CC[C@]12C=CCN3CC[C@@]4(c5cc([C@@]6(C(=O)OC)CC7C[C@@H](C(C)(F)F)CN(Cc8c6[nH]c6ccccc86)C7)c(OC)cc5N(C)[C@H]4[C@@](O)(C(=O)OC)[C@@H]1OC(C)=O)[C@@H]32` (stereo not given in full), the AC50 in test [1] was 148 nM (active); in test [2], 1050 nM (active); in test [3], 132 nM (active); in test [4] it was 235 nM (active). Also, in test [5], the IC50 is 742 nM (active).
Consider `CCc1c(-c2ccccc2C)nc2c(C#N)c[nH]n2c1=O`, for which the molecule was called inactive in test [1], in test [2], in test [3], in test [4] and in test [5].
In the case of `CCC(=O)N1CCOc2c(cc(-c3cc(OC)cc(OC)c3)cc2C(=O)N[C@H]2CCCN(C)C2)C1`, the molecule was classed as inactive in test [1], in test [2], in test [3], in test [4] and in test [5].
In the case of `C=CC(=O)Nc1cc(N2CCN(CC)CC2)ccc1Nc1cc(N(C)C(=O)Nc2c(Cl)c(OC)cc(OC)c2Cl)ncn1`, the AC50 in test [1] was 14800 nM (active); in test [2] it was 14800 nM (active); in test [3] it was 18600 nM (active); in test [4] it was 20900 nM (active). In addition, in test [5], the molecule was called inactive.
Regarding `COc1nc(OCc2cccc(-c3ccccc3)c2C)ccc1CNCCNC(C)=O`, the AC50 in test [1] was 7420 nM (active); in test [2], 8330 nM (active); in test [3], 9340 nM (active); in test [4], 9340 nM (active). In addition, the IC50 in test [5] is 14800 nM (active).
Turning to `N#Cc1ccc(N(Cc2ccc(Br)cc2)n2cnnc2)cc1`, the molecule was classed as inactive in test [1], in test [2], in test [3], in test [4] and in test [5].
As to `CO[C@@H](C)Cn1c(=O)n(C)c2cnc3ccc(-c4cncc(C(C)(C)O)c4)cc3c21`, the AC50 in test [1] was 934 nM (active); in test [2], 1860 nM (active); in test [3], 590 nM (active); in test [4], 1050 nM (active). In addition, in test [5], the IC50 is 1480 nM (active).
For `COc1cc2c(NC3CCN(CC4CCCCC4)CC3)nc(N3CCCN(C(C)C)CC3)nc2cc1OCCCN1CCCCC1`, the AC50 was 14800 nM (active) in test [1], 18600 nM (active) in test [2], 13200 nM (active) in test [3] and 20900 nM (active) in test [4]. For the same molecule, the IC50 in test [5] is 5250 nM (active).

For orientation: AC50 means the midpoint of the concentration-response curve, whichever way the signal moves. The IC50 is the concentration that gives 50% inhibition.
